These results are taken from PubChem BioAssay (NCI).

SMILES strings stand for the structures. Compounds without any hit were thinned out: in the full panel of roughly 83,000, 20% have a hit.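 A percent growth of 40 corresponds to 60% growth inhibition; 0 means no net growth; -100 means all cells died. Active threshold: below 10.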 Unmarked numbers belong to inactive results. The source made the active and inactive calls.

Among the test systems are NCI-H23 lung; NCI-H226 lung; NCI-H322M lung; HOP-62 NSCLC; NCI-H460 lung; HOP-92 NSCLC; NCI-H522 lung; A549/ATCC NSCLC; 786-0 renal; DU-145 prostate; K-562 leukemia; MALME-3M melanoma; MDA-MB-231 breast; RXF 393 renal; SF-268 CNS; SF-295 CNS; SF-539 CNS; UACC-257 melanoma; M14 melanoma.
Holding throughout (experiment): NCI-60 one-dose screen, 48 h (100 = growth as untreated, 0 = no growth, -100 = all killed)
Holding throughout (settings): 10 µM unless noted

Turning to `CCOC(=O)c1c(C)nc2c(c1N)/C(=C/c1ccc(OC)cc1)C(=O)N2Cc1ccc(F)cc1`, the growth in the experiment on NCI-H23 lung is -38.2% (active); in the experiment on NCI-H226 lung, 8.52% (active); with NCI-H322M lung, 9.93% (active); in the experiment with HOP-62 NSCLC, -45.3% (active); with NCI-H460 lung, 2.95% (active); with HOP-92 NSCLC it was -55.6% (active). In addition, the growth with NCI-H522 lung was -69.6% (active); in the experiment on A549/ATCC NSCLC it was 12%; in the experiment on 786-0 renal it was -50.6% (active); with DU-145 prostate, -90.8% (active); with K-562 leukemia, 4.12% (active); with MALME-3M melanoma, -21.3% (active). Further, the growth in the experiment with MDA-MB-231 breast was -54.7% (active); in the experiment with RXF 393 renal it was -78.6% (active); in the experiment with SF-268 CNS, -23.6% (active); in the experiment with SF-295 CNS, -1.56% (active); in the experiment on SF-539 CNS it was -20.5% (active); in the experiment with UACC-257 melanoma, -52.7% (active). Also, the growth in the experiment on M14 melanoma is -56% (active).

In the case of `CC1(C)N=C(N)N=C(N)N1c1ccc(Cl)c(Cl)c1`, the growth with NCI-H23 lung was 19.2%; with NCI-H226 lung, 52.1%; with NCI-H322M lung, 52.7%; with HOP-62 NSCLC, 16.4%; in the experiment on NCI-H460 lung it was 17%; with HOP-92 NSCLC, 72.3%. The growth with NCI-H522 lung was 45.3%; in the experiment with A549/ATCC NSCLC it was 30.1%; with 786-0 renal it was 9.73% (active); with DU-145 prostate, 46.5%; in the experiment on K-562 leukemia it was 23.6%; in the experiment with MALME-3M melanoma it was 67.8%. In addition, the growth with MDA-MB-231 breast was 68.4%; with RXF 393 renal, 61.4%; in the experiment with SF-268 CNS it was 42.9%; in the experiment on SF-295 CNS, 17.2%; in the experiment on SF-539 CNS, 13.4%; in the experiment with UACC-257 melanoma, 55.6%.

With `C[C@@H]1C(=O)N(C[C@H](Cc2ccccc2)N(Cc2ccccc2)Cc2ccccc2)[C@]1(Cc1ccccc1)C(=O)OC(C)(C)C`, the growth is 42% in the experiment on NCI-H23 lung; 47.8% with NCI-H226 lung; 87.9% with NCI-H322M lung; 81.6% in the experiment with HOP-62 NSCLC; 54% in the experiment on NCI-H460 lung; 46.3% in the experiment with HOP-92 NSCLC. Further, the growth in the experiment on NCI-H522 lung was 50.9%; in the experiment on A549/ATCC NSCLC it was 60%; in the experiment with 786-0 renal it was 72.6%; in the experiment on DU-145 prostate, 77.6%; in the experiment with K-562 leukemia it was 51.6%; in the experiment on MALME-3M melanoma, 88%. Besides, the growth was 61.9% in the experiment with MDA-MB-231 breast; 68.5% in the experiment with RXF 393 renal; 69.8% in the experiment with SF-268 CNS; 40.3% in the experiment on SF-295 CNS; 91% with SF-539 CNS; 45.1% in the experiment with UACC-257 melanoma. In the experiment with M14 melanoma, the growth is 75.4%.

`CN(C)CN1CCN(c2ccc3nc(-c4ccc5nc(-c6ccc(C(F)(F)F)cc6)[nH]c5c4)[nH]c3c2)CC1`: the growth in the experiment with NCI-H23 lung is 55.6%; in the experiment with NCI-H226 lung, 64.2%; in the experiment on NCI-H322M lung it was 87.1%; in the experiment on HOP-62 NSCLC it was 57.6%; in the experiment with NCI-H460 lung, 10.6%; with HOP-92 NSCLC it was 75.8%. Further, the growth was 42.1% in the experiment on NCI-H522 lung; 83.8% with A549/ATCC NSCLC; 78.5% in the experiment on 786-0 renal; 45% in the experiment with DU-145 prostate; 11.6% in the experiment with K-562 leukemia; -4.2% (active) in the experiment on MALME-3M melanoma. The growth with MDA-MB-231 breast was 63.1%; in the experiment on RXF 393 renal, 50.3%; in the experiment with SF-268 CNS, 67.8%; with SF-295 CNS it was 60.7%; in the experiment on SF-539 CNS it was 65.8%; in the experiment with UACC-257 melanoma it was 40.7%. For the same compound, the growth in the experiment with M14 melanoma was 32.2%.

In the case of `CCCCCOC(=O)c1cccc(NC(=O)CN(CC)CC)c1`, the growth was 102% in the experiment on NCI-H23 lung; 96.7% in the experiment with NCI-H226 lung; 97.6% in the experiment on NCI-H322M lung; 86.8% in the experiment with HOP-62 NSCLC; 111% with NCI-H460 lung; 75.6% in the experiment on HOP-92 NSCLC. Further, the growth was 62% in the experiment on NCI-H522 lung; 95.7% in the experiment with A549/ATCC NSCLC; 81.2% in the experiment on 786-0 renal; 104% in the experiment on DU-145 prostate; 103% in the experiment with K-562 leukemia; 94.8% in the experiment with MALME-3M melanoma. The growth in the experiment with MDA-MB-231 breast is 117%; in the experiment on RXF 393 renal, 106%; with SF-268 CNS, 104%; in the experiment with SF-295 CNS, 96.1%; with SF-539 CNS it was 98.6%; in the experiment with UACC-257 melanoma, 105%. The growth with M14 melanoma was 86.9%.

For `C=C(Cl)COC(=O)C(C)(C)O`, the growth with NCI-H23 lung was 99.4%; in the experiment with NCI-H226 lung it was 113%; with NCI-H322M lung, 90%; in the experiment with HOP-62 NSCLC, 105%; in the experiment on NCI-H460 lung, 104%; with HOP-92 NSCLC, 103%. For the same compound, the growth was 93.8% in the experiment on NCI-H522 lung; 94% with A549/ATCC NSCLC; 101% with 786-0 renal; 102% in the experiment on DU-145 prostate; 93.7% in the experiment on K-562 leukemia; 98.7% in the experiment with MALME-3M melanoma. Further, the growth was 121% with MDA-MB-231 breast; 111% in the experiment with RXF 393 renal; 101% in the experiment with SF-268 CNS; 102% in the experiment with SF-295 CNS; 102% with SF-539 CNS; 92.2% in the experiment with UACC-257 melanoma. The growth in the experiment on M14 melanoma is 103%.

Turning to `Nc1ccc2c(S(=O)(=O)O)ccc(S(=O)(=O)O)c2c1`, the growth in the experiment with NCI-H23 lung is 100%; with NCI-H226 lung, 101%; in the experiment with NCI-H322M lung it was 121%; in the experiment with HOP-62 NSCLC it was 92.3%; in the experiment with NCI-H460 lung it was 101%; in the experiment on HOP-92 NSCLC it was 89.1%. For the same compound, the growth with NCI-H522 lung is 85%; in the experiment on A549/ATCC NSCLC, 92.6%; with 786-0 renal, 97.8%; in the experiment on DU-145 prostate, 115%; in the experiment on K-562 leukemia, 90.6%; in the experiment with MALME-3M melanoma it was 109%. Further, the growth with MDA-MB-231 breast was 111%; in the experiment with RXF 393 renal it was 114%; in the experiment with SF-268 CNS it was 102%; in the experiment with SF-295 CNS it was 105%; with SF-539 CNS it was 88.5%; with UACC-257 melanoma it was 95.3%.

`COc1ccc(-c2cn(-c3cccc(C(=O)/C=C/c4cc(OC)c(OC)c(OC)c4)c3)c(=O)[nH]2)cc1`: the growth with NCI-H23 lung was -2.28% (active); with NCI-H226 lung, 32.9%; with NCI-H322M lung, 106%; in the experiment with HOP-62 NSCLC, 229%; in the experiment on NCI-H460 lung, -44.1% (active); with HOP-92 NSCLC, -3.4% (active). The growth was -38.7% (active) with NCI-H522 lung; 46.4% in the experiment on A549/ATCC NSCLC; -89.4% (active) in the experiment on 786-0 renal; 1.51% (active) in the experiment on DU-145 prostate; 0.142% (active) in the experiment on K-562 leukemia; 66.2% with MALME-3M melanoma. The growth was 19.4% in the experiment on MDA-MB-231 breast; -52.8% (active) with RXF 393 renal; 20.1% in the experiment on SF-268 CNS; 26.4% in the experiment with SF-295 CNS; -89.1% (active) in the experiment with SF-539 CNS; 22.8% in the experiment on UACC-257 melanoma.
